The target in one test is Albumin (Bos taurus) (UniProt P02769). The test can be described thus: compounds binding labelled BSA control protein – biochemical, small-molecule microarray, Alexa647 label, 635/667 nm fluorescence, artefact control for SMM control protein annotation, profiling panel (AID 1118).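 Further: score merges 667 nm emission intensity and signal-to-noise per printed compound spot.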 To be noted: BSA-A647 binding, fluorescence 635 nm, higher = more signal.
Test [1] is described as follows: probe aXIP binding to arrayed compounds – biochemical, NeuroSMM set, 635/667 nm fluorescence, primary screen (AID 1119).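 Further: probe is the protein aXip251-270 applied at 1 µg/mL to compound-printed slides; binding of probe to printed compounds measured as 667 nm fluorescence plus signal to noise.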 The note with it: small-molecule microarray, higher = more signal, called active from +8 up or from −8 down.
Test [2] in a line: probe aNOTCH3 binding on compound microarray – biochemical, small-molecule microarray, 635/667 nm fluorescence, primary screen (AID 1120).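 Further: probe is a biotin-tagged antibody raised against NOTCH3 rather than NOTCH3 protein; score merges spot fluorescence near 667 nm with spot signal to noise.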 To be noted: higher = more signal.
Test [3] is described as follows: probe aNOTCH2 binding on compound microarray – biochemical, small-molecule microarray, 635/667 nm fluorescence, primary screen (AID 1121).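 Further: score merges feature fluorescence read at 667 nm with its signal to noise.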 The note with it: higher = more signal.
The target of test [4] is Carbonic anhydrase 2 (Homo sapiens) (UniProt P00918). The test is described as follows: compounds binding carbonic anhydrase 2 – biochemical, small-molecule microarray, Alexa647-labelled CAII, profiling panel (AID 1122). To be noted: CAII-A647 binding fluorescence, higher = more signal.
Test [5] can be described thus: COS7 lysate on small-molecule microarray, probe aHis, 635 nm (AID 1123).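 Further: z-score combines 667nm fluorescence intensity with signal-to-noise per printed compound spot.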 To be noted: COS7 cell lysate, fluorescence, higher = more signal.
Test [6] in a line: probe aLAP1 signal on lysate-treated microarray – cell lysate, small-molecule microarray, COS7 lysate, primary screen (AID 1124).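 Further: lysate comes from COS7 cells expressing LAP1 and is applied at 0.3 µg/mL; score merges spot fluorescence near 667 nm with signal-to-noise over triplicate slides.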 The note with it: probe aLAP1, fluorescence, higher = more signal.
The subject of a further test is Sam68 (KHDRBS1). The test can be described thus: compounds binding KHDRBS1 protein – biochemical, small-molecule microarray, 635 nm fluorescence, primary screen (AID 1125).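 Further: score merges 667 nm channel intensity with signal to noise over triplicate slides.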 The note with it: higher = more signal.
Test [7] relates to Chordin-like protein 2 (CHRDL2). The test can be described thus: compounds binding chordin-like 2 – biochemical, small-molecule microarray, 635 nm fluorescence, primary screen (AID 1126).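 Further: printed compound slides probed with Chrdl2 protein at 4 µg/mL for 1 h at 4 C; score merges 667 nm emission intensity with signal to noise over three replicate slides.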 To be noted: fluorescence 635 nm, higher = more signal.
Test [8] concerns the target Concanavalin-A (Canavalia ensiformis) (UniProt P02866). The test is described as follows: compounds binding concanavalin A lectin – biochemical, small-molecule microarray, Alexa647 label, 635 nm, artefact control for SMM control protein annotation, primary screen (AID 1127).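 Further: z combines 667 nm emission intensity with signal-to-noise across three replicate slides.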 The note with it: ConA-A647 binding fluorescence, higher = more signal.

Active and inactive are the calls of the source.

Albumin (Bos taurus), sequence (P02769 whole entry, looked up): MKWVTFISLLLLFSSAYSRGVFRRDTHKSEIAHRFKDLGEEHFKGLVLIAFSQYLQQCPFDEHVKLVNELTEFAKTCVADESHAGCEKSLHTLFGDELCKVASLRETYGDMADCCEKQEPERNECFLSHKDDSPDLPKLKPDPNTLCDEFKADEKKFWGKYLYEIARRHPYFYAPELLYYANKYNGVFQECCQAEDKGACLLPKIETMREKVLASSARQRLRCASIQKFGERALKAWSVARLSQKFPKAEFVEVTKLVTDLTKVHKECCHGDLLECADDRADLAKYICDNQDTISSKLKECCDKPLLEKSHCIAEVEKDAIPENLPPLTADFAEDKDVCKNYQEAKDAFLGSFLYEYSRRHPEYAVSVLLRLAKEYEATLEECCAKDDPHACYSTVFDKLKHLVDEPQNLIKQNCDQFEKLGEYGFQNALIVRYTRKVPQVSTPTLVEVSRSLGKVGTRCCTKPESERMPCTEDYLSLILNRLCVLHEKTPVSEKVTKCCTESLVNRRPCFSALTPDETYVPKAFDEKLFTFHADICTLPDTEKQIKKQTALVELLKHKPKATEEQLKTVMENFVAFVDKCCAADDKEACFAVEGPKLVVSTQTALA
Concanavalin-A (Canavalia ensiformis), sequence (P02866 whole entry, looked up): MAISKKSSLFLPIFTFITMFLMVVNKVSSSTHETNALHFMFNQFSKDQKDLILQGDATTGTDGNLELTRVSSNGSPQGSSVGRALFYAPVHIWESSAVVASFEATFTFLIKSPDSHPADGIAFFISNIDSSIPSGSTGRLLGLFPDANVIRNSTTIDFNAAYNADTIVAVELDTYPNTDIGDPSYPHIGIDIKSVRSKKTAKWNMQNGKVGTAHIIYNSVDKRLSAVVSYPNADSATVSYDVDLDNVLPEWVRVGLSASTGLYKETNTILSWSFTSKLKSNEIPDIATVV

`CC(C)CNC(=O)[C@@]1(c2ccc([N+](=O)[O-])cc2)CC(=O)N(C2CCCCC2)[C@@H]1c1ccc(CO)cc1`: the composite z-score with Albumin (Bos taurus) was 0.819; in test [2], -0.191; in test [3] it was -0.123; in test [4], 0.714; in test [5], 2.05; in test [6], 0.571. The composite z-score in the test with Sam68 (KHDRBS1) is 0.244; in test [7], 0.0971; in [8], 0.213. Moreover, the composite Z-score in test [1] was 1.08 (inactive).

In the case of `CC(C)(C)OC(=O)CC[C@]1(C(=O)N2CCCCC2)COC(c2ccc(OCCCO)cc2)=N1`, the composite z-score was 0.939 in the test with Albumin (Bos taurus); 0.286 in test [2]; 0.0341 in [3]; 0.862 in test [4]; 2.68 in test [5]; 1.05 in test [6]. Besides, the composite z-score with Sam68 (KHDRBS1) is 1.14; in test [7], -0.538; in [8], 1.11. Further, the composite Z-score in test [1] was 1.28 (inactive).

Consider `C=C(/C(=C/C[C@@H](OC(C)=O)c1ccc(OCCO)cc1)c1cc(C(=O)OC)ccc1OC)C(C)C`, for which the composite z-score with Albumin (Bos taurus) is 0.296; in test [2], -0.0417; in test [3], -0.127; in test [4], 0.735; in [5], 0.303; in test [6], 1.2. The composite z-score with Sam68 (KHDRBS1) is 0.938; in [7] it was -0.137; in [8], 0.697. Also, the composite Z-score in test [1] is 0.185 (inactive).

For the molecule `CCCCC(=C=CC[C@H](O)c1ccc(OCCO)cc1)C[C@H](O)c1cc(Cl)cc(Cl)c1O`, the composite z-score was 0.377 with Albumin (Bos taurus); -0.0178 in test [2]; -0.133 in test [3]; 0.456 in test [4]; 0.271 in test [5]; 0.163 in test [6]. Besides, the results for the composite z-score (in the test with Sam68 (KHDRBS1); in test [7]; in [8]) were 0.805, 0.44 and 0.72, respectively. In addition, in test [1], the composite Z-score was 0.671 (inactive).

For the molecule `CC(C)C(=C=CC[C@@H](O)c1cccc(OCCO)c1)C[C@@H](O)c1ccccn1`, the composite z-score with Albumin (Bos taurus) was 0.0608; in test [2], -0.0362; in test [3], -0.123; in test [4], 0.26; in [5], -0.293; in [6] it was 0.726. Besides, the figures for the composite z-score (with Sam68 (KHDRBS1); in test [7]; in [8]) were -0.228, -0.377 and -0.155, respectively. For the same molecule, in test [1], the composite Z-score is -0.259 (inactive).

Take `COc1ccc(C(=O)Nc2cccc(CN3C(=O)[C@]4(O[C@H](CCn5cc([C@H](O)c6ccccc6)nn5)[C@@H]([Si](C)(C)c5ccc(OC)cc5)[C@@H]4C)c4ccccc43)c2)cc1`: the composite z-score with Albumin (Bos taurus) was -0.215; in test [2] it was 0.0916; in test [3], -0.0986; in test [4], 0.169; in test [5], 0.18; in test [6], -0.206. The composite z-score in the test on Sam68 (KHDRBS1) was 0.962; in [7], 0.153; in [8], 0.587. Also, the composite Z-score in test [1] is -0.213 (inactive).

On to `CN1C(=O)C2C(C1=O)C1C=C(CCCO)C2C(c2cccs2)N1Cc1cc2c(cc1Br)OCO2` (stereo not given), for which the composite z-score with Albumin (Bos taurus) is 1.01; in [2], 0.323; in test [3] it was -0.144; in [4] it was 0.805; in [5], 2.24; in [6], 1.09. Also, the figures for the composite z-score (in the test with Sam68 (KHDRBS1); in [7]; in test [8]) were 1.3, 0.171 and 1.18, respectively. In addition, the composite Z-score in test [1] is 1.13 (inactive).

Turning to `COCC(=C=CC[C@@H](O)c1cccc(OCCO)c1)CCO`, the composite z-score is 0.682 with Albumin (Bos taurus); -0.0293 in test [2]; 0.011 in test [3]; 0.708 in [4]; 0.562 in test [5]; 1.41 in [6]. Besides, the composite z-score is 0.381 with Sam68 (KHDRBS1), -0.325 in test [7] and 0.856 in test [8]. Moreover, in [1], the composite Z-score is 0.0124 (inactive).

Consider `CCCCCN1CC=CC23O[C@@H]4/C=C\CCC(C)OC(=O)C4[C@H]2C(=O)N(CCCCCCO)[C@@H]3C1=O` (stereo not given in full), for which the composite z-score was 0.548 with Albumin (Bos taurus); -0.311 in test [2]; -0.164 in [3]; 0.781 in [4]; 0.84 in test [5]; 1.57 in test [6]. In addition, the composite z-score in the test on Sam68 (KHDRBS1) was 0.623; in [7] it was -0.41; in test [8], -0.296. Besides, the composite Z-score in test [1] was 0.928 (inactive).

Regarding `[N-]=[N+]=Nc1ccccc1[C@@H]1OC(c2ccc(OCCCO)cc2)=N[C@]1(Cc1ccccc1)C(=O)NCc1ccccc1`, the composite z-score with Albumin (Bos taurus) was determined as 0.955; in test [2], 0.367; in test [3] it was 0.156; in test [4] it was 0.379; in test [5], 2.74; in test [6], 1.13. The results for the composite z-score (with Sam68 (KHDRBS1); in test [7]; in [8]) were 1.3, -0.553 and 1.18, respectively. Also, the composite Z-score in [1] is -0.128 (inactive).

Regarding `CN(C)C(=O)[C@]1(CCS(=O)(=O)c2ccccc2)N=C(c2ccc(OCCCO)cc2)O[C@@H]1c1ccccc1`, the composite z-score with Albumin (Bos taurus) is 0.907; in test [2], 0.201; in test [3], -0.0676; in [4], 0.769; in test [5] it was 2.99; in [6], 0.565. Moreover, the composite z-score is 1.3 in the test with Sam68 (KHDRBS1), -0.0707 in [7] and 0.937 in test [8]. Besides, in test [1], the composite Z-score was 0.462 (inactive).

For `CN1C(=O)[C@@H]2[C@@H](CC(COc3ccccc3)=C([C@H](O)CCc3ccccc3)[C@@H]2CO)C1=O`, the composite z-score with Albumin (Bos taurus) is -0.112; in test [2] it was -0.0343; in test [3] it was -0.201; in test [4] it was 0.0456; in test [5] it was -0.492; in [6], -0.525. The composite z-score was 0.0336 in the test on Sam68 (KHDRBS1), 0.0213 in test [7] and -0.0217 in test [8]. Also, in [1], the composite Z-score was 0.252 (inactive).

In the case of `CN(C)C(=O)[C@@]1(Cc2ccccc2N=[N+]=[N-])N=C(c2ccc(OCCCO)cc2)O[C@H]1c1ccccc1`, the composite z-score with Albumin (Bos taurus) stood at 0.897; in [2], 0.484; in test [3], 0.369; in test [4] it was 0.681; in test [5], 2.76; in [6], 1.13. The figures for the composite z-score (in the test with Sam68 (KHDRBS1); in [7]; in test [8]) were 1.31, -0.699 and 1.18, respectively. Moreover, the composite Z-score in [1] is 2.37 (inactive).

With `C=CCC(OC(C)=O)[C@@H]1[C@@H](N(Cc2ccc(-c3ccccc3)cc2)C(=O)c2ccc(C)cc2)c2cc(OCCCO)ccc2N1C(=O)Cc1ccc2ccccc2c1` (stereo not given in full), the composite z-score with Albumin (Bos taurus) is 0.233; in [2], -0.0362; in test [3], -0.159; in [4], -0.14; in test [5] it was 0.772; in [6] it was -0.0769. For the same molecule, the composite z-score in the test on Sam68 (KHDRBS1) was -0.106; in test [7], 0.248; in [8], 0.202. Besides, in test [1], the composite Z-score is -0.645 (inactive).

With `COc1ccc([Si](C)(C)[C@@H]2[C@@H](CCn3cc([C@H](O)c4ccccc4)nn3)O[C@]3(C(=O)N(c4ccccc4)c4ccccc43)[C@H]2C)cc1`, the composite z-score with Albumin (Bos taurus) is -0.591; in [2], -0.145; in test [3] it was -0.131; in test [4], 0.0028; in test [5] it was 0.233; in test [6], -0.232. The composite z-score in the test with Sam68 (KHDRBS1) was 0.548; in test [7], -0.063; in [8], 0.503. The composite Z-score in [1] is -0.424 (inactive).

Take `Nc1cc(Br)ccc1C(=O)O`: the composite z-score in the test with Albumin (Bos taurus) was 0.235; in test [2] it was 0.0026; in test [3] it was -0.117; in [4], 0.18; in test [5], -0.12; in test [6], -0.0137. Besides, the composite z-score is 0.213 in the test on Sam68 (KHDRBS1), -0.079 in [7] and 0.713 in test [8]. In [1], the composite Z-score was 2.13 (inactive).

For the origin of these results see PubChem BioAssay.
